Bioassay records as filed in PubChem BioAssay.
mTORC1 inh = Acumen qHTS Assay for Inhibitors of the mTORC1 Signaling Pathway in MEF (Tsc2-/-, p53-/-) Cells: Sytravon; Potency, µM (doses to about 38.3 µM), for the others: at the top dose activity change, negative = inhibition, hits mostly inhibitors; 0.78% of 44,000 active; Tsc2-/- p53-/- MEF, phospho-rpS6 immunofluorescence/PI, 24 h;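 note: plate controls were DMSO for no effect and rapamycin for full effect; nearly all actives have a fitted effect of over 50% in size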
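Tsc2-/-, p53-/- mouse embryonic fibroblasts (empty-vector line) exposed to compound 24 hrs at 37 C, fixed, immunostained for phospho-rpS6 and counterstained with propidium iodide. Acumen laser scanning gives % positive cells from Alexa 488/PI ratio, thresholded using 7.5 nM rapamycin; PI count gives viability.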
PMP22 txn = Cell-based coincidence reporter assay to measure PMP22 gene transcription in S16 Pmp22-F2sN cells - Primary screen | S16 Pmp22-F2sN Schwann cells, FLuc/NLuc coincidence luminescence, 24 h | Potency, µM (top dose mostly 57.5 µM), for inactives: top-dose activity change, negative = inhibition, hits mostly inhibitors | 2% of 43,000 active; active = clear falling dose curves in both reporters; inconclusive = both reporters move, but less clearly or upward; inactive = either reporter flat; the % is the NLuc reporter signal
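S16 Schwann cells carrying FLuc/NLuc coincidence reporter in the Pmp22 3' UTR treated with compound 24 h at 37C; FLuc then NLuc luminescence read sequentially by dual-luciferase reagents.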
S16 viability = Cell viability qHTS assay in S16 Pmp22-F2sN cells; S16 Pmp22-F2sN Schwann cells (luciferase reporters placed in the Pmp22 gene) viability, CellTiter-Glo, 24 h; Potency, µM (highest dose often 57.5 µM), for the others: at the highest dose activity change, negative = cytotoxicity, hits mostly cytotoxic; 0.48% of 43,000 active; AID 1508642, 2021; note: nearly all actives have a fitted effect of over 65% in size
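S16 Schwann cells carrying the Pmp22-F2sN reporter, seeded in 1536-well format, were exposed to library compounds for 24 h at 37C. Viability was read as CellTiter-Glo luminescence after 15 min at room temperature.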
OvCa metastasis = Primary qHTS assay for Inhibitors of ovarian cancer metastasis using an organotypic tumor microenvironment (TME) model; AID 1963576, 2024; Potency, µM (highest dose often 45.8 µM), inactives show top-dose activity change, negative = inhibition, hits mostly inhibitors; SKOV3ip1-GFP adhesion/invasion on 3D omental model, fluorescence; 0.1% of 46,000 active;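 note: plate controls were DMSO wells for no effect and tomatine positive control wells for full effect; nearly all actives have a fitted effect of over 65% in size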
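qHTS, 4-pt dose (0.36-46 umol/L); SKOV3ip1-GFP, 1,200 cells/well, no FBS; primary omental fibroblast/mesothelial co-culture 48 h pre-grown; 2 h RT + 16 h 37 C; PBS wash, 4% PFA; GFP count 488/509 nm.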
p53null 39C tox = qHTS Screen for Compounds that Selectively Target Cancer Cells with p53 Mutations: Cytotoxicity of p53 Null Cells at the Nonpermissive Temperature; 0.97% of 55,000 active; Potency, µM (series often up to 46.1 µM), for inactives: at the highest dose activity, negative = cell killing, usual class: cytotoxic; AID 904, 2007; H1299 p53-null (neo) cells, 39C, ATPlite viability, 24 h;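 note: 0% = DMSO only and -100% = full killing by 100 µM tamoxifen; nearly all actives have a fitted effect of over 50% in size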
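Cells seeded at 600/well, 37C overnight. Compound added (up to 46 uM), plates shifted to 39C for 24 hr. ATPlite added, luminescence read after 20 min at room temperature.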
p53null 32C kill = qHTS Screen for Compounds that Selectively Target Cancer Cells with p53 Mutations: Cytotoxicity of p53 Null Cells at the Permissive Temperature; Potency, µM (doses to about 46.1 µM), inactives show at the highest dose activity change, negative = cytotoxicity, hits mostly cytotoxic; 0.62% of 55,000 active; H1299-neo p53 null cells, ATP luminescence, 24 h, 32C; AID 903, 2007;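 note: 0% = DMSO only and -100% = full killing by 100 µM tamoxifen; nearly all actives have a fitted effect of over 55% in size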
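H1299-neo, 600 cells/well; overnight 37C; cpd up to 46 uM, 24 h at 32C; ATPlite luminescence after 20 min RT; normalized to DMSO (0%) and tamoxifen 100 uM (100% kill); Hill-fit AC50.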
* = called active by the depositor; i = inactive; u = inconclusive; x = not tested or not shown. In the library only some 3% were active in any assay of this set; here they are far more common. Unless noted, calls come from the whole dose curve; as a rule, active = well fitted curve in the direction sought with a large enough effect; inconclusive = small, poorly fitted or top-dose-only effect, or another doubt; inactive = no such curve, though single readings can be large; an effect the other way counts as inactive or inconclusive. Unless noted, % is set by controls: 0 for no effect and ±100 for the full control effect; potency is the fitted concentration of half-maximal effect.

SMILES | mTORC1 inh | PMP22 txn | S16 viability | OvCa metastasis | p53null 39C tox | p53null 32C kill
C=C[C@@H]1CN2CCC1C[C@H]2[C@H](O)c1ccnc2ccccc12 (some centres undefined) | x | x | x | 8% | x | x
C=C[C@@H]1CN2CCC1C[C@@H]2[C@@H](O)c1ccnc2ccccc12 (some centres undefined) | x | x | x | -15% | x | x
O=C(Nc1nc2ccccc2s1)c1cccn(Cc2ccccc2)c1=O | -2% | -17% | 14% | i | 8% | u
Cc1nc2c(=O)n(C)c(=O)nc-2n(C)n1 | x | x | x | x | 3.2µM* | 1.3µM*
Cc1ccccc1Cn1cccc(C(=O)Nc2nc3ccccc3s2)c1=O | 0% | -13% | 0% | i | 14% | 10µM*
COc1ccc(N2CCN(C(=O)C3CCCN(S(=O)(=O)c4ccc5c(c4)CCCN5C(C)=O)C3)CC2)cc1 (centres undefined) | 7.4µM* | 14µM* | u | i | -11% | 2%
CO[C@H]1CCC(O[C@H]2C[C@H]([C@]3(C)CC[C@]4(C[C@H](O)[C@@H](C)[C@@H]([C@@H](C)C=C(C)C(=O)[C@H](C)C[C@H](C)C(=O)O)O4)O3)O[C@]3(O[C@@H]([C@H]4O[C@@](O)(CO)[C@H](C)C[C@H]4C)C[C@H]3C)[C@H]2C)O[C@H]1C (some centres undefined) | x | x | x | -19% | x | x
O=C(c1ccccc1)c1ccc2nc(N3CCN(c4ccc(F)cc4)CC3)c3nncn3c2c1 | 4.1µM* | u | 16% | 7% | -20% | 5%
Cc1ccc(NC(=O)CSc2nc(-c3ccco3)cc(C(F)(F)F)n2)c(C)c1 | 0.83µM* | u | u | u | u | 23%
COC(=O)C1CN(C#N)N(c2ccc(Cl)cc2)C12c1ccccc1-c1ccccc12 (centres undefined) | x | x | x | x | u | 8.9µM*
CCOC(=O)Nc1ccc(NCc2ccc(F)cc2)cc1N | x | x | x | -7% | x | x
O=C(Nc1ccc(Cl)c(C(F)(F)F)c1)c1ccc2c(c1)CCN2S(=O)(=O)c1ccccc1 | 8.3µM* | u | 22µM* | i | -2% | 16%
Cc1ccc(S(=O)(=O)c2nnn3c2nc(N2CCC(C(N)=O)CC2)c2cc(Cl)ccc23)cc1C | 1% | 16µM* | u | -21% | u | 11%
COc1ccc2nc(NC(=O)c3nc(S(=O)(=O)Cc4cccc(C)c4)ncc3Cl)sc2c1 | 6.6µM* | 6.2µM* | 10µM* | u | u | -27%
COc1cccc2c1[C@]13CCN(CC4CC4)[C@H](C2)[C@]1(OC)CCC(=O)C3 | x | x | x | 0% | x | x
COc1ccc(CNC(=O)Cn2c(SCC(=O)Nc3ccc(C)c(C)c3)nc3ccccc32)cc1 | 16µM* | u | -29% | u | u | u
COc1ccc2c(c[n+](C)c3c4cc5c(cc4ccc23)OCO5)c1OC | x | x | x | 23µM* | x | x
C[C@](O)(COc1ccc(C#N)cc1)C(=O)Nc1ccc(C#N)c(C(F)(F)F)c1 | x | x | x | -8% | x | x
CC(C)N[C@@H]1CCn2c(=O)[nH]c3cccc(c32)[C@@H]1O | x | x | x | 5% | x | x
CCn1nc(-c2ccccc2)nc2c(=O)n(C)c(=O)nc1-2 | x | x | x | x | 18% | 3.5µM*
C[C@@H]1[C@@H](CC(C[C@H]2O[C@@H]3O[C@]4(C)CC[C@@H]5[C@H](C)CC[C@@H]([C@H]2C)[C@@]35OO4)C[S+](=O)([O-])c2ccc(COC(=O)N(C)C)cc2)O[C@@H]2O[C@]3(C)CC[C@H]4[C@H](C)CC[C@@H]1[C@@]24OO3 (some centres undefined) | x | x | x | -5% | x | x
CCOc1ccc2nc(NC(=O)c3cccn(Cc4ccc(C)cc4)c3=O)sc2c1 | -5% | -23% | 11% | -1% | 26% | -4%
CCOC(=O)c1c(C(C#N)=CN)c2ccc(Cl)c(Cl)c2n1C | x | x | x | -22% | x | x
